Among the data in PubChem BioAssay (Tox21) are Potency values, retold here.

Where “and” joins values, the source holds several entries; their conditions need not be identical. Equal values may be shown once. Records with an inconclusive call do not appear. Entries that show only a call come without a potency. Some compounds were tested as several samples or in several runs, with calls that do not always agree. Calls of active or inactive are those of the source. Calls come from the whole dose curve; as a rule, active = well fitted inhibition curve with a large enough effect in the repeat runs; inconclusive = weak or mixed curves; inactive = no such curve, though single readings can be large or run the other way.
Potency is the fitted concentration of half-maximal effect.

Cytochrome P450 3A4 (Homo sapiens), sequence (P08684 whole entry, looked up): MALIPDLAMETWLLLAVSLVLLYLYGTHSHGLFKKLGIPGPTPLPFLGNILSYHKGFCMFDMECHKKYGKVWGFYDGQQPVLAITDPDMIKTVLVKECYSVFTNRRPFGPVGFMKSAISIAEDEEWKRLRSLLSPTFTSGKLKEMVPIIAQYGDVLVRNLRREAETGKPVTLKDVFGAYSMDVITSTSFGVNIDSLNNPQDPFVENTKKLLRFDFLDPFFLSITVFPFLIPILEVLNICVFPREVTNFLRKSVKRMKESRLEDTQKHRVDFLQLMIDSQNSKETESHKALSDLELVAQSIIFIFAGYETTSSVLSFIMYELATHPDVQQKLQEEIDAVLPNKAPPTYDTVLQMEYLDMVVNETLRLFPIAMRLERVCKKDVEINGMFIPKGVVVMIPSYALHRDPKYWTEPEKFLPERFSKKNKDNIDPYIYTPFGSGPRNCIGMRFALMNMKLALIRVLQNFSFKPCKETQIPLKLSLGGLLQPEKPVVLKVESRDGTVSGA

In this assay the target is Cytochrome P450 3A4 (Homo sapiens) (UniProt P08684). Kind of assay: Cytochrome P450 Family 3 Subfamily A Member 4 (CYP3A4) small molecule antagonists: luciferase reporter qHTS assay (AID 1671201). Note: nearly all actives have a fitted effect of over 50% in size. The conditions noted are these: P450-Glo CYP3A4 enzyme, luciferin luminescence, 1 h; series mostly up to 115 µM. The text has this:
National Center for Advancing Translational Sciences [NCATS]
U.S. Environmental Protection Agency [EPA]
National Institutes of Environmental Health Sciences [NIEHS]
National Toxicology Program [NTP]
U.S. Food and Drug Administration [FDA]
Cytochrome P450 (CYP) enzymes are membrane-bound hemeproteins that play a key role in metabolism of drugs and xenobiotics. Evaluation of the effect of chemicals on CYP isozymes is useful to minimize the adverse drug reactions and toxicities in drug development process. Tox21 chemicals were tested for their effect on CYP enzyme activities by using P450-Glo (TM) screening systems (Promega Corporation, Madison, WI). These systems provide a luminescent method containing proluciferin substrates and are converted to luciferin products by CYP isozymes. The luciferin products formed are detected with a luciferin detection reagent, and the amount of light produced is proportional to CYP activity. P450-Glo (TM) CYP3A4 screening system (Catalog. No. V9910) was used to detect the compounds that interfere in CYP3A4 activity. The positive control compound used for CYP3A4 assay is ketoconazole (Sigma-Aldrich, St. Louis, MO).
Tox21 Assay Protocol Summary:
Two ul of enzyme-substrate mix was dispensed into medium binding white/solid 1536-well plates (Greiner Bio-One North America Inc., Monroe, NC) using a BioRaptr Flying Reagent Dispenser (FRD, Beckman Coulter, Brea, CA). Compounds dissolved in DMSO and positive control (ketoconazole) were transferred to the assay plates at 23 nl using a Pintool station (Wako, San Diego, CA). The assay plates were incubated at room temperature for 10 min. Then 2 ul of NADPH regeneration solution was added to each well of the assay plates using an FRD and incubated at room temperature for 1 h. The reaction was stopped by adding 4 ul of detection reagent using an FRD and after 20 min incubation at room temperature the luminescence signal was measured using a ViewLux plate reader (Perkin Elmer, Shelton, CT). Data were expressed as relative luminescence units.
Regarding `C=C(C)OC(C)=O`, the Potency result was “inactive”.

Turning to `Cc1ccc(O)c(-n2nc3ccccc3n2)c1`, the Potency was 22.3 µM (active) and 25.2 µM (active).

On to `CC(O)COc1ccccc1` (stereo not given), for which the Potency result is “inactive”.

Take `COc1ccccc1NC(=O)CC(C)=O`: the Potency was 63.3 µM (active).

On to `O=[N+]([O-])c1ccc(O)cc1`, for which the Potency is 5.86 µM (active) and inactive.

For the molecule `O=C(O)CCCCC1CCSS1` (stereo not given), the Potency entry is “inactive”.

Consider `COCC(C)N` (stereo not given), for which the Potency result was “inactive”.

As to `NC(=O)N1c2ccccc2C=Cc2ccccc21`, the Potency result was “inactive”.

With `CCCCCCCCOc1ccc(C(=O)c2ccccc2)c(O)c1`, the Potency entry was “inactive”.

With `OCCCc1ccccc1`, the Potency result is “inactive”.

As to `C=CCOC(=O)CC(C)C`, the Potency result is “inactive”.

As for `Cc1c(N(C)CS(=O)(=O)O)c(=O)n(-c2ccccc2)n1C`, the Potency entry is “inactive”.

`CN(C)Cc1cc(CN(C)C)c(O)c(CN(C)C)c1`: the Potency result was “inactive”.

Turning to `COc1ccc(C(=O)c2ccccc2)c(O)c1`, the Potency entry was “inactive”.

As to `OC[C@@H](O)[C@@H](O)[C@H](O)[C@H](O)CO`, the Potency result was “inactive”.

With `NC(=O)N/N=C/c1ccc([N+](=O)[O-])o1`, the Potency result is “inactive”.

With `CCCCOCCOCCSC#N`, the Potency result is “inactive”.

For the molecule `CCCCCCCCCCCCCCCCCC(=O)OCC(O)CO` (stereo not given), the Potency entry was “inactive”.

For `O=C(OCc1ccccc1)c1ccccc1`, the Potency result was “inactive”.

`C[C@]12C[C@H](O)[C@H]3[C@@H](CCC4=CC(=O)CC[C@@]43C)[C@@H]1CC[C@@H]2C(=O)CO`: the Potency entry was “inactive”.

For the molecule `NC(=O)c1ccc([N+](=O)[O-])cc1Cl`, the Potency result is “inactive”.

Take `Cc1cccc(Nc2cc(Cl)nc(SCC(=O)O)n2)c1C`: the Potency entry was “inactive”.

Regarding `CCCCC/C(C=O)=C\c1ccccc1`, the Potency result was “inactive”.

In the case of `COc1cc(O)c(C(=O)c2ccccc2)cc1S(=O)(=O)O`, the Potency entry was “inactive”.

For `CCn1cc(C(=O)O)c(=O)c2ccc(C)nc21`, the Potency entry is “inactive”.

`Cc1c(N(C)C)c(=O)n(-c2ccccc2)n1C`: the Potency entry is “inactive”.

As to `NC(N)=NC(N)=NCCc1ccccc1`, the Potency result was “inactive”.

For `CCN1CCCC1=O`, the Potency entry is “inactive”.

As to `CC(C)CC(C)CC(O)CC(C)C` (stereo not given), the Potency result was “inactive”.

Consider `C=CC(=O)NC(C)(C)CS(=O)(=O)O`, for which the Potency result is “inactive”.

Regarding `CC1=C(/C=C/C(C)=C/C=C/C(C)=C/C(=O)O)C(C)(C)CCC1`, the Potency was 35.6 µM (active) and 28.2 µM (active).

Take `Cc1cccc(C)c1O`: the Potency result was “inactive”.

Take `O=C(O)Cc1cccc2ccccc12`: the Potency entry was “inactive”.

Consider `COc1ccc(O)cc1`, for which the Potency entry was “inactive”.

Consider `N[C@@H](Cc1c[nH]c2ccccc12)C(=O)O`, for which the Potency result is “inactive”.

Regarding `COC(=O)C1CCC(C(=O)OC)CC1` (stereo not given), the Potency entry is “inactive”.

`CC(=O)Oc1ccccc1C(=O)O`: the Potency result is “inactive”.

For `O=C1CCCCCN1`, the Potency result was “inactive”.

As for `CCN(CC)CCOC(=O)c1ccc(N)cc1`, the Potency entry was “inactive”.

As to `COc1ccccc1O`, the Potency result is “inactive”.
